About 310 (0.34%) of roughly 91,000 compounds were called active. The list comes from a sample in which actives are over-represented; it also holds similar structures and randomly drawn compounds. A number with no mark means an inactive call. Rule as the data show it: active = inhibition above about 80%; inactive = the rest.
What follows are molecules tested against Bifunctional epoxide hydrolase 2 (Homo sapiens) (UniProt P34913) (assay: soluble epoxide hydrolase inhibitors, primary screen, biochemical, human sEH (AID 707)). Conditions: recombinant human sEH enzymatic activity assay; at 2 µM; hits give high values.
Sequence of Bifunctional epoxide hydrolase 2 (Homo sapiens) (P34913 whole entry, looked up): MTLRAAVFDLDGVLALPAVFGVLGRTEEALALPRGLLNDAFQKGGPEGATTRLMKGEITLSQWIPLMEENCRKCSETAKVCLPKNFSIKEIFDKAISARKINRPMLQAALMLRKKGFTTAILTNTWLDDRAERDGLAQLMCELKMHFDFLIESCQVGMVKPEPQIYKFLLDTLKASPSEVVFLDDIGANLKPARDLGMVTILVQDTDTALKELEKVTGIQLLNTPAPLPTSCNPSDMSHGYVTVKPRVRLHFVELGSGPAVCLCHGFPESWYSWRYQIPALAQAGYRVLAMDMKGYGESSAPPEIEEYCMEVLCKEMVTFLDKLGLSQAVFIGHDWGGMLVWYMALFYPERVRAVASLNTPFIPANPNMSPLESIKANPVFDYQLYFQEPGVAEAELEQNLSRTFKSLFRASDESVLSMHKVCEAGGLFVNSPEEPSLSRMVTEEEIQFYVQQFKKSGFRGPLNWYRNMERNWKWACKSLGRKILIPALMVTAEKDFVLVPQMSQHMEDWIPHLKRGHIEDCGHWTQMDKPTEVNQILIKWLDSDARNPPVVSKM

Structure (SMILES) | inhibition
O=C(c1ccc(F)cc1)c1c[nH]c(C(=O)NCc2cccnc2)c1 | -11.2%
CCCCNC(=O)CSc1nc2ccc(NC(=O)CSc3nnc(COc4ccccc4C)n3C)cc2s1 | 88.5% (active)
COc1ccc2c(c1)SC(C)CC2=O (stereo not drawn) | -11.8%
Cc1cccc(-n2ncc(C#N)c2-n2cccc2)c1 | 0.9%
CC(=O)c1cnc(SCCN2C(=O)c3ccccc3C2=O)nc1C | 8.1%
CCCC(=O)NC(Nc1ccccc1OC)C(Cl)(Cl)Cl (stereo not drawn) | 6.5%
N#Cc1cc([N+](=O)[O-])ccc1Oc1cccc(/C=N/NC(=O)c2ccc(Cl)cc2)c1 | 18.1%
COCCCn1c(SCc2cccc(OC)c2)nc2cc(OC)c(OC)cc2c1=N | 7.8%
CC(=O)c1cn(CCCCCCCCCCn2cc(C(C)=O)c(=O)[nH]c2=O)c(=O)[nH]c1=O | -2%
CCCCCC(=O)Nc1ccc2oc(-c3ccncc3)nc2c1 | 84.3% (active)
COC(=O)c1ccccc1OCC(=O)N1CCN(c2ccc(Cl)cc2)CC1 | 46.4%
CC1(C)CC(=O)C(C=NCCN2CCN(C(=S)Nc3cccc(Cl)c3)CC2)=C(O)C1 | 13.9%
O=C(Nc1ccc(-n2ccnc2P(=O)(O)c2ccccc2)cc1)c1ccccc1Br | -9.1%
Cc1c(Br)c([N+](=O)[O-])nn1C(C)C(=O)Nc1nccs1 (stereo not drawn) | -4.7%
Cc1ccc(-c2nn(-c3ccccc3)cc2/C=N/NC(=O)c2ccc3c(c2)OCO3)cc1 | -6.2%
O=C(O)c1ccccc1NC(=S)NC(NC(=O)c1ccccc1[N+](=O)[O-])C(Cl)(Cl)Cl (stereo not drawn) | 7.4%
COc1ccccc1OCCNc1cc(N2CCOCC2)ccc1[N+](=O)[O-] | -3.3%
CCCCNCc1ccc(SC)cc1 | 10.8%
COc1cc(C(=O)NC(=S)NCc2ccco2)cc(OC)c1OC | 12%
Cc1ccc2nc(SCc3nnc(-c4ccccc4[N+](=O)[O-])o3)c(C#N)cc2c1 | 0.2%
O=C(CN1C(=O)NC(Cc2ccccc2)(Cc2ccccc2)C1=O)NCC1CCCCC1 | -8.9%
Cc1[nH]n(-c2ccccc2)c(=O)c1CCOC(=O)c1ccc(C(F)(F)F)cc1 | 7.1%
CCC(C)n1c(-c2cc(OC)c(OC)c(OC)c2)nc2nc3ccccc3nc21 (stereo not drawn) | -0.7%
COc1cc(OC)c(/C=N/NC(=O)c2ccc([N+](=O)[O-])cc2)cc1Br | 35.2%

Structure (SMILES) | inhibition
CCOC(=O)COc1cc(OCC(=O)OCC)c2c(=O)cc(-c3ccccc3)oc2c1 | -14.8%
CC(C)N(c1ccccc1)c1ncnc(NCCC(=O)O)c1[N+](=O)[O-] | -1.2%
O=C(NCCCN1CCCCC1)c1ccc2c(c1)NC(=O)C(N1CCOCC1)S2 (stereo not drawn) | 10%
CC(=O)N(C)c1ccc(NC(=O)C(F)(F)F)cc1 | 3.7%
COc1ccccc1N(C)S(=O)(=O)c1ccc(C(=O)N2CCC(C(N)=O)CC2)cc1 | 12.9%
COc1cccc(NC(=O)Cc2ccc(C)cc2)c1 | 1.6%
C=CCOc1c2ccc(C(=O)N(CC)c3ccc(OC)cc3)cc2nn1C | 10.6%
O=C(NC1CCCCC1)c1cc([N+](=O)[O-])ccc1N1CCOCC1 | 2.6%
CCOC(=O)Nc1ccc(S(=O)(=O)N(C)C(C)C)cc1 | 1.6%
Cc1ccc(NC(=S)N/N=C2/CCCc3c(C)cc(C)cc32)cc1 | -9.1%
C/C(=N\NS(=O)(=O)c1cccc([N+](=O)[O-])c1)c1cc2ccccc2o1 | 7.3%
CCOC(=O)N1CCN(c2c(NCCCN3CCCC(C)C3)c(=O)c2=O)CC1 (stereo not drawn) | -4.6%
CC1CCCCN1CC(=O)NCc1ccc2c(c1)OCO2 (stereo not drawn) | 3.9%
CN(C(=O)CSc1nc(C2CC2)nc2ccccc12)c1nc(-c2ccccc2)cs1 | 4.4%
NC(=O)C1(N2CCCCC2)CCN(C(=S)Nc2ccc(Cl)cc2)CC1 | 0.6%
Cc1ccc(C)c(NC(=O)C2Cc3ccccc3CN2C(=O)OCc2ccccc2)c1 (stereo not drawn) | -5.4%
COC(=O)C(NC(=O)c1ccc(OC)cc1)(Nc1ncc(S(=O)(=O)c2ccc([N+](=O)[O-])cc2)s1)C(F)(F)F (stereo not drawn) | -1.7%
Cc1ccccc1C(=O)N1CCC(C(=O)Nc2ccc(S(=O)(=O)N(C)C(C)C)cc2)CC1 | 83.8% (active)
N#C/C(=C/c1ccc(Cl)cc1)NC(=O)c1ccccc1 | 3.7%
COc1ccc(C(=O)NC(=S)Nc2ccccc2N2CCN(S(C)(=O)=O)CC2)cc1OC | 12.4%
CSCc1cc(N2CCOCC2)nc(SCc2ccc(Cl)cc2Cl)n1 | -22.1%
CN(C)/C=C(\C#N)C(=O)c1cccnc1Oc1ccc(F)cc1F | 12.8%
COc1ccc(C(=O)N2CCc3cc(OC)c(OC)cc3C2c2cccc([N+](=O)[O-])c2)cc1 (stereo not drawn) | 0.6%
Cc1cc(Nc2ccccc2)nc(N)n1 | 3%

Structure (SMILES) | inhibition
C=CCNc1cnn(-c2ccc(C)cc2)c(=O)c1Cl | 1.9%
O=C(CSc1ncnc2c1cnn2CCc1ccccc1)Nc1ccc(F)cc1 | 20.5%
COc1cc(C(=O)N2CCN(C/C=C/c3ccccc3)CC2)cc(OC)c1C | -12.7%
Cc1nnsc1S(=O)(=O)Cc1ccccc1Cl | 4.8%
Cc1ccccc1CSCCNC(=O)c1ccc(N(C)S(=O)(=O)c2ccccc2)cc1 | 36.1%
O=C(Cc1ccc2c(c1)CCCC2)Nc1ccccc1Cl | 7.7%
O=C(COC(=O)c1ccccc1NC(=O)c1ccco1)Nc1ccc2c(c1)OC(F)(F)O2 | 28.3%
C=CCNC(=O)c1sc(SC)cc1-c1ccc(Cl)cc1 | -13.7%
Cc1cc2c(c(=O)n1C)C(C(C)C)C(C#N)=C(N)O2 (stereo not drawn) | -3.6%
Cc1ccccc1CSCCNC(=O)c1ccc(Cl)c(S(=O)(=O)N2CCOCC2)c1 | 83.4% (active)
CO/N=C/c1ccc(N2CCN(C(=O)c3cccc(Cl)c3)CC2)c([N+](=O)[O-])c1 | -9.1%
CCC(=O)Nc1ccc(C(=O)Nc2cc(C)on2)cc1 | -8.6%
Nc1nc(Br)c2ccccc2c1-c1ccc(F)cc1 | 4.8%
Cc1ccc(NC(=S)Nc2ncccc2C)c(C)c1 | 6.9%
O=C(NCCSCc1ccccc1)c1ccc(Cl)c(S(=O)(=O)N2CCOCC2)c1 | 78.5%
COCc1cc(C)nc2sc3c(=O)n(-c4cccc5ccccc45)nnc3c12 | 3.4%
Cc1cc([N+](=O)[O-])c(N2CCC[C@@H]2C(=O)O)c([N+](=O)[O-])c1 | 3.1%
COC(=O)CNC(=O)c1ccccc1[N+](=O)[O-] | -15.7%
CC(C)CC(=O)N1CCC(O)(CS(=O)(=O)Cc2ccccc2)CC1 | 1.9%
CCOc1ccc(Nc2nc(Cc3nnc(SCC(=O)NC4CCCC4)n3C)cs2)cc1 | 10.9%
O=C(CNC(=O)OCc1ccccc1)Oc1cc2oc(=O)cc(-c3ccccc3)c2cc1Cl | -5.2%
Cc1nc(Cl)c2oc3ccccc3c2n1 | 0.8%
CC(Oc1ccc(Cl)cc1Cl)C(=O)/C=C/N(C)C (stereo not drawn) | 15.1%
O=C(Nc1ccn(Cc2ccccc2F)n1)c1ccc(COc2ccc(Cl)cc2Cl)o1 | 1.6%

Structure (SMILES) | inhibition
O=C(CN1CCN(S(=O)(=O)c2ccc(Cl)s2)CC1)NCc1ccc(Cl)cc1 | -1.1%
Cc1ccc(-c2nnc(-n3nnc4ccccc43)c3ccccc23)cc1 | -3.9%
COc1ccc(C(=O)NCCc2ccc(S(N)(=O)=O)cc2)cc1OC | 6.9%
CCOC(=O)c1ccc(NC(=O)CSc2nnc(COc3ccccc3OC)n2C)cc1 | 9.6%
CCn1c2ccccc2c2cc(NC(=O)C/C(C)=N/NC(=O)c3ccccc3N)ccc21 | 4.8%
Cc1ccccc1N/N=C/c1ccc(N2CCOCC2)cc1 | -9.2%
Cc1onc(-c2c(Cl)cccc2Cl)c1C(=O)c1c[nH]c(C(=O)NC2CC2)c1 | 2%
Cc1cccc(NC(=O)Nc2cccc(Oc3c(F)c(F)c(F)c(F)c3F)c2)c1 | 80.6% (active)
Cc1cccc(-n2cnc(C(=O)Nc3cccnc3)c2)n1 | -6.9%
COc1ccccc1NC(=O)[C@H](COCc1ccccc1)NC(=O)OC(C)(C)C | -8.8%
Cc1cc(/C=C2/SC(=O)N(CC(=O)OC(C)C)C2=O)c(C)n1C | -9.2%
O=C(CCNS(=O)(=O)c1ccccc1C(F)(F)F)NCc1ccc2c(c1)OCO2 | -4.3%
Cc1nn(-c2ccccn2)c2c1C(c1ccncc1)C1=C(CC(C)(C)CC1=O)N2 (stereo not drawn) | -0.7%
O=C(ON=C1CCN(S(=O)(=O)c2ccccc2)CC1)c1ccc(Cl)cc1 | 2.3%
Cc1cc([N+](=O)[O-])c(NC2CCCCC2)c([N+](=O)[O-])c1 | -4.6%
Cc1ccc(-n2c(C)cc(/C=C(\C#N)C(=O)NCC3CCCO3)c2C)cc1 (stereo not drawn) | 10.8%
CC(C)c1ccc(/C=C/C(=O)NNC(=O)c2cccnc2)cc1 | -2.9%
COc1ccc(C(=O)Nc2ccccc2C(=O)N/N=C/c2ccccc2OC)cc1 | 4.7%
CON(C)S(=O)(=O)c1ccc2c(c1)NC(=O)C1CCCN21 (stereo not drawn) | -14.7%
Clc1ccc(-c2cc(COc3ccccc3)no2)cc1Cl | -1.1%
COc1ccc(SCc2noc(C(=O)NCC3CCCO3)c2C(=O)O)cc1 (stereo not drawn) | 1.5%

Source: PubChem BioAssay AID707 (Columbia University Molecular Screening Center, 2007)
